The nature of assay [1]: antimalarial activity against Dd2 strain (AID 2302;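 active = growth inhibition above 50% at the single 2 µM test dose, taken to imply half-maximal potency below 2 µM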;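 note: 0% = DMSO untreated growth and 100% = chloroquine plus artemisinin killed control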). The conditions noted are these: P. falciparum Dd2 in RBCs, LDH growth readout, 72 h; at 2 µM; active compounds read high.
A short description of assay [2]: human hepatoma cell viability loss – ATP luminescence, cytotoxicity control for P. falciparum antimalarial project, primary screen (AID 2303;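 active = inhibition above 50%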;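 note: 0% = DMSO wells and 100% = digitonin-killed cells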). The conditions noted are these: HepG2 viability, 24-48 h, at 10 µM, active compounds read high.
Assay [3] addresses L-lactate dehydrogenase (Plasmodium falciparum (isolate CDC / Honduras)) (UniProt Q27743). As to the kind of experiment: PfLDH activity inhibition – cell lysate, 3D7 strain, counter-screen for P. falciparum growth inhibition project (AID 2304).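 Note: 0% = vehicle and 100% = reference inhibitor.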 The conditions noted are these: P. falciparum 3D7 crude extract, LDH APAD/NBT absorbance; at 2 µM; active compounds read high. (In general: The purpose of a counterscreen is to sort out artefacts and off-target activity.)

Assay [4] is described as follows: inhibition of 3D7 malaria parasite growth – strain 3D7 (AID 2306).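 Note: 0% = DMSO wells and 100% = chloroquine plus artemisinin control wells.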 The settings on record: P. falciparum 3D7 erythrocytic growth, LDH absorbance, 72 h; at 2 µM; active compounds read high.
Assay [5] addresses Calcium-dependent protein kinase 1 (Plasmodium falciparum (isolate 3D7)) (UniProt P62344). As to the kind of experiment: PfCDPK1 kinase inhibitors, biochemical, TCAMS library (AID 1159585; cut-off not given, nearly all actives have IC50 up to about 0.98 µM;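 note: inhibitors leave more ATP so luminescence rises with inhibition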). The settings on record: recombinant PfCDPK1, Kinase-Glo ATP depletion luminescence. A general note: Kinase-Glo measures the ATP left after a reaction by luminescence.
Assay [6] has as its target Plasmodium falciparum protein kinase 6 (PK6, PF3D7_1337100) (UniProt Q8IDW1). As to the kind of experiment: PfPK6 kinase inhibitors, biochemical, TCAMS library (AID 1159586). The conditions noted are these: recombinant PfPK6, Kinase-Glo ATP depletion luminescence.
Assay [7] addresses Protein kinase 7 (PK7), Plasmodium falciparum 3D7 (PF3D7_0213400) (UniProt Q7YTF7). As to the kind of experiment: inhibition of Plasmodium PK7 catalytic activity – biochemical, TCAMS antimalarial set, Kinase-Glo luminescence (AID 1159587). The conditions noted are these: recombinant PfPK7, Kinase-Glo ATP depletion luminescence.
Assay [8] deals with Calcium-dependent protein kinase 4 (Plasmodium falciparum (isolate 3D7)) (UniProt Q8IBS5). The experiment in a line: PfCDPK4 kinase inhibitors, biochemical, TCAMS library (AID 1159588; cut-off not given, nearly all actives have IC50 up to about 0.91 µM). The conditions noted are these: recombinant PfCDPK4, Kinase-Glo ATP depletion luminescence.
Chain of Calcium-dependent protein kinase 4 (Plasmodium falciparum (isolate 3D7)) (Q8IBS5 whole entry, looked up): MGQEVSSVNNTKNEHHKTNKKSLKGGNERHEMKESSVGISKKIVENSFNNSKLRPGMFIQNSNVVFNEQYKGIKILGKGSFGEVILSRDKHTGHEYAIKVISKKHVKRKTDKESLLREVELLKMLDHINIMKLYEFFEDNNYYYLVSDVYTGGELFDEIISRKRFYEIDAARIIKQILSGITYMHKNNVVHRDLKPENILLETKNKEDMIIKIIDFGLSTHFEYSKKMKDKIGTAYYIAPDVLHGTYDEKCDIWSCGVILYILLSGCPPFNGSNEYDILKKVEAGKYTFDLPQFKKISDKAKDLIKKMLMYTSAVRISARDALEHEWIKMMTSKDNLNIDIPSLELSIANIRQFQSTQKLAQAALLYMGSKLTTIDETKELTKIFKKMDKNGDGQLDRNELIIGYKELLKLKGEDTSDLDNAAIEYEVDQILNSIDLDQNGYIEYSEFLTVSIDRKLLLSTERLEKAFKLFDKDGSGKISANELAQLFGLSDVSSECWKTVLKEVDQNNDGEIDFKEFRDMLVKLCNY

Values without a mark were called inactive. For some of these results: Potency and affinity values are given separately. The source made the active and inactive calls. Unless noted, the rule behind the calls is not given here.

Chain of L-lactate dehydrogenase (Plasmodium falciparum (isolate CDC / Honduras)) (Q27743 whole entry, looked up): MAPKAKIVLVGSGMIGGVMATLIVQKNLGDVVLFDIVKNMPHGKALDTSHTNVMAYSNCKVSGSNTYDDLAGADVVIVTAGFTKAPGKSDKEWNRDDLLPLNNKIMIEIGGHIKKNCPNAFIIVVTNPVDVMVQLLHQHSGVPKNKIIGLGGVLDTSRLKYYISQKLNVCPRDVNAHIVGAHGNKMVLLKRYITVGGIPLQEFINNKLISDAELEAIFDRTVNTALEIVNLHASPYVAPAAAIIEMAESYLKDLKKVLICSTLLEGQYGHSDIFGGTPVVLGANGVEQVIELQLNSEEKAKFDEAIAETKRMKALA
Chain of Plasmodium falciparum protein kinase 6 (PK6, PF3D7_1337100) (Q8IDW1 1-305): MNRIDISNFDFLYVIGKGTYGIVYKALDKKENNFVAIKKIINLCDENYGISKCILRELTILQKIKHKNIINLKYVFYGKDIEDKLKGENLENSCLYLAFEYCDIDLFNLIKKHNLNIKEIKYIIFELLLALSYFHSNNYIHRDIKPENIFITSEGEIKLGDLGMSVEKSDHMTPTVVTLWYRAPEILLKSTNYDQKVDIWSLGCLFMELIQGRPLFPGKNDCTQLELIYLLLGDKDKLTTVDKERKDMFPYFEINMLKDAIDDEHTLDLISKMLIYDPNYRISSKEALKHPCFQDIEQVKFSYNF
Chain of Protein kinase 7 (PK7), Plasmodium falciparum 3D7 (PF3D7_0213400) (Q7YTF7 1-343): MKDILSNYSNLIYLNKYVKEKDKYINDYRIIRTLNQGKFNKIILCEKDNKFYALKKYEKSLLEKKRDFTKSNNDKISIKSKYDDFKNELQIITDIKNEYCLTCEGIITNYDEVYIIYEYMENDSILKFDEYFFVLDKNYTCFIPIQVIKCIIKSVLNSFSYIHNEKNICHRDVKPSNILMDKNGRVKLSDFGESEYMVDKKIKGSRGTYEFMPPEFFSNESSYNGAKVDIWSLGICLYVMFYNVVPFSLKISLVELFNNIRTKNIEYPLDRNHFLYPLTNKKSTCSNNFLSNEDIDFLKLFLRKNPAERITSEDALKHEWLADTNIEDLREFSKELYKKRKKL
Chain of Calcium-dependent protein kinase 1 (Plasmodium falciparum (isolate 3D7)) (P62344 whole entry, looked up): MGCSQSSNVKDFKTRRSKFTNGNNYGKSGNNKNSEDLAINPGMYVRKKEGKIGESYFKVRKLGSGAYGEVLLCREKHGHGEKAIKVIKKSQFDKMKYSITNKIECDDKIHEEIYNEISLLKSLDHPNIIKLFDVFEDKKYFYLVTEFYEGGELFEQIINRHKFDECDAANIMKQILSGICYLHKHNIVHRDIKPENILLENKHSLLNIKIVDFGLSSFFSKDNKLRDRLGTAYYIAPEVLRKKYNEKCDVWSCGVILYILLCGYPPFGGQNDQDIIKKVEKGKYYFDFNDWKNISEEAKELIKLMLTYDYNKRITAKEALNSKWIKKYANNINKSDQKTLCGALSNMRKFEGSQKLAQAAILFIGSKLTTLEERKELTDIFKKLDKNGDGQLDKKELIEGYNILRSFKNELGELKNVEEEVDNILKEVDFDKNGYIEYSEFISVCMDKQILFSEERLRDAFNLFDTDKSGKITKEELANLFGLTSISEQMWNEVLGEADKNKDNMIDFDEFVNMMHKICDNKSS

The term inhibition denotes the drop in the measured response relative to a control, in per cent. In the case of `Cc1cccc2[nH]c(-c3ccc(-c4ccc(CN5CCN(c6ccncc6)CC5)cc4)s3)nc12`, the values for the growth inhibition in assay [1] and in assay [4] were 98% (active) and 102% (active), respectively. Besides, the values for the inhibition in assay [2] and in assay [3] were 85% (active) and 2%, respectively. Further, the result in assay [5], in assay [6], in assay [7] and in assay [8] was inactive.
For `Cc1cc(C(=O)NC2CCN(Cc3ccccc3)CC2)ccc1-c1nc2cc(Cl)c(Cl)cc2[nH]1`, the growth inhibition is 32% in assay [1] and 96% (active) in assay [4]. Besides, the inhibition in assay [2] was 7%; in assay [3], 0%. The outcome in assay [5], in assay [6], in assay [7] and in assay [8] was inactive.
With `CN(C)c1ccc(-c2csc(C(=O)NCC3CCN(Cc4cccc(C(F)(F)F)c4)C3)c2)cc1` (stereo not given), the growth inhibition is 58% (active) in assay [1] and 97% (active) in assay [4]. Besides, the figures for the inhibition in assay [2] and in assay [3] were 15% and -2%, respectively. Further, the result in assay [5], in assay [6], in assay [7] and in assay [8] was inactive.
Turning to `COc1ccc(CNCCCCCCNCCc2ccc(Cl)cc2)cc1OC`, the values for the growth inhibition in assay [1] and in assay [4] were 0% and 96% (active), respectively. Moreover, the inhibition in assay [2] was 21%; in assay [3], 0%. The result in assay [5], in assay [6], in assay [7] and in assay [8] was inactive.
For the compound `O=C(Nc1ccc2c(c1)CCN2C1CCN(Cc2ccc(C(F)(F)F)cc2F)C1)c1ccco1` (stereo not given), the growth inhibition was 94% (active) in assay [1] and 91% (active) in assay [4]. Moreover, the inhibition in assay [2] is 9%; in assay [3], 1%. Moreover, the outcome in assay [5], in assay [6], in assay [7] and in assay [8] was inactive.
On to `CCOc1cc(C)ccc1N1CCN(CCCCNC(=O)c2ccc(NC(=O)c3ccc(Cl)cc3)cc2)CC1`, for which the results for the growth inhibition in assay [1] and in assay [4] were 46% and 100% (active), respectively. The inhibition in assay [2] is 19%; in assay [3], -5%. Further, the outcome in assay [5], in assay [6], in assay [7] and in assay [8] was inactive.
Regarding `CC(=O)Nc1nc(C(=O)Nc2ccc(-c3ccc(-c4nc5ccc(F)cc5[nH]4)cc3)cc2)cs1`, the figures for the growth inhibition in assay [1] and in assay [4] were 33% and 100% (active), respectively. Besides, the results for the inhibition in assay [2] and in assay [3] were 17% and -5%, respectively. Moreover, the result in assay [5], in assay [6], in assay [7] and in assay [8] was inactive.
With `COc1ccc(CCN(C)CCOc2ccc(NC(=O)c3cccc4cc5ccccc5nc34)cc2)cc1OC`, the growth inhibition in assay [1] was 99% (active); in assay [4], 100% (active). The inhibition in assay [2] is 37%; in assay [3] it was -5%. The outcome in assay [5], in assay [6], in assay [7] and in assay [8] was inactive.
Consider `CCc1cn2c3c(cc(C(=O)N[C@@H](Cc4ccccc4)[C@H](O)CNCc4ccccc4)cc13)N(C)S(=O)(=O)CC2`, for which the growth inhibition in assay [1] was 99% (active); in assay [4] it was 98% (active). For the same compound, the values for the inhibition in assay [2] and in assay [3] were 3% and 1%, respectively. For the same compound, the result in assay [5], in assay [6], in assay [7] and in assay [8] was inactive.
For the compound `CN(c1ncc(-c2cccc(CNCc3ccccc3O)c2)cn1)C1CCCCC1`, the growth inhibition in assay [1] is 71% (active); in assay [4] it was 95% (active). Besides, the inhibition in assay [2] is 12%; in assay [3] it was 3%. Also, the outcome in assay [5], in assay [6], in assay [7] and in assay [8] was inactive.
`COc1ccc2nccc([C@@H](O)CN3[C@@H]4CC[C@H]3CC(NCc3ccc5c(n3)NC(=O)CS5)C4)c2n1` (stereo not given in full): the results for the growth inhibition in assay [1] and in assay [4] were 11% and 99% (active), respectively. Also, the inhibition was -1% in assay [2] and 4% in assay [3]. In addition, the result in assay [5], in assay [6], in assay [7] and in assay [8] was inactive.
In the case of `O=C(/C=C/c1ccc(Cl)c(Cl)c1)NCCCCCN1CCC(NC(=O)Nc2ccccc2F)CC1`, the figures for the growth inhibition in assay [1] and in assay [4] were 25% and 95% (active), respectively. The inhibition in assay [2] was 14%; in assay [3] it was -5%. Further, the outcome in assay [5], in assay [6], in assay [7] and in assay [8] was inactive.
Take `O=C(/C=C/c1ccc(Cl)c(Cl)c1)NCCCCCN1CCN(C(=O)Nc2ccc(OC(F)F)cc2)CC1`: the growth inhibition in assay [1] was -2%; in assay [4], 99% (active). The inhibition in assay [2] is 20%; in assay [3], 4%. In addition, the outcome in assay [5], in assay [6], in assay [7] and in assay [8] was inactive.
Turning to `COc1ccc2nccc(N3CCC(SCCNCc4ccc5c(n4)NC(=O)CS5)C3)c2n1` (stereo not given), the values for the growth inhibition in assay [1] and in assay [4] were 100% (active) and 95% (active), respectively. Moreover, the inhibition in assay [2] was 34%; in assay [3] it was 2%. The outcome in assay [5], in assay [6], in assay [7] and in assay [8] was inactive.
On to `O=c1cc(NCCCNCc2cc(Br)ccc2F)[nH]c2ccccc12`, for which the growth inhibition in assay [1] was 14%; in assay [4], 95% (active). Further, the results for the inhibition in assay [2] and in assay [3] were -2% and 6%, respectively. The outcome in assay [5], in assay [6], in assay [7] and in assay [8] was inactive.
For `CNC(=O)c1[nH]c(-c2ccccc2)nc1NC(C)=O`, the growth inhibition is -2% in assay [1] and 100% (active) in assay [4]. The values for the inhibition in assay [2] and in assay [3] were -3% and -2%, respectively. Further, the outcome in assay [5], in assay [6], in assay [7] and in assay [8] was inactive.
`CC(C)Oc1cc(-c2ccc(S(C)(=O)=O)cc2)nc(N(Cc2cccc(F)c2F)Cc2cccc(F)c2F)n1`: the growth inhibition in assay [1] was 99% (active); in assay [4] it was 101% (active). Also, the figures for the inhibition in assay [2] and in assay [3] were 10% and 4%, respectively. Also, the result in assay [5], in assay [6], in assay [7] and in assay [8] was inactive.
Turning to `Cc1ccc(NC(=O)c2ccc(CN3CCCN(Cc4cccc(O)c4)CC3)cc2)cc1`, the growth inhibition is 31% in assay [1] and 90% (active) in assay [4]. In addition, the inhibition in assay [2] was 39%; in assay [3], -5%. The result in assay [5], in assay [6], in assay [7] and in assay [8] was inactive.
In the case of `COc1ccc(N2CCN(c3nc(Nc4ccc(NC(C)=O)cc4)nc(N4CCCC4)n3)CC2)cc1`, the growth inhibition was 38% in assay [1] and 91% (active) in assay [4]. Further, the results for the inhibition in assay [2] and in assay [3] were -7% and -2%, respectively. Also, the result in assay [5], in assay [6], in assay [7] and in assay [8] was inactive.
Regarding `O=C(CCCCCNC(=O)c1ccc(O)c(-c2ccc(Cl)c(Cl)c2)c1)NCCN1CCOCC1`, the growth inhibition in assay [1] is 0%; in assay [4], 95% (active). In addition, the inhibition is -7% in assay [2] and -3% in assay [3]. In addition, the outcome in assay [5], in assay [6], in assay [7] and in assay [8] was inactive.

Values taken from PubChem BioAssay.
